Test results as given in PubChem BioAssay (NCI).
About 83,000 compounds went through this panel and 20% of them were active in at least one assay; those are over-represented in the sample as a whole.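 The test compound was applied at a single concentration to cells in 96-well plates for 48 hours, and percent growth was recorded.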 Unmarked numbers belong to inactive results. Active and inactive are the calls of the source. How the source made its calls: active means growth percent below 10; inactive means the rest.

Columns and labels:
Assay in all cases: NCI-60 one-dose screen, 48 h (100 = growth as untreated, 0 = no growth, -100 = all killed)
Conditions in all cases: 10 µM unless noted
HCT-15 colon = tested on: HCT-15 colon
HT29 colon = tested on: HT29 colon
SNB-75 CNS = tested on: SNB-75 CNS
SNB-19 CNS = tested on: SNB-19 CNS
U251 CNS = tested on: U251 CNS
PC-3 prostate = tested on: PC-3 prostate
SK-MEL-5 melanoma = tested on: SK-MEL-5 melanoma
UACC-62 melanoma = tested on: UACC-62 melanoma
LOX IMVI melanoma = tested on: LOX IMVI melanoma
SK-MEL-28 melanoma = tested on: SK-MEL-28 melanoma
SK-MEL-2 melanoma = tested on: SK-MEL-2 melanoma
EKVX NSCLC = tested on: EKVX NSCLC
SN12C renal = tested on: SN12C renal
UO-31 renal = tested on: UO-31 renal
TK-10 renal = tested on: TK-10 renal
ACHN renal = tested on: ACHN renal
A498 renal = tested on: A498 renal
MOLT-4 leukemia = tested on: MOLT-4 leukemia
CCRF-CEM leukemia = tested on: CCRF-CEM leukemia

Row | SMILES | growth (HCT-15 colon) | growth (HT29 colon) | growth (SNB-75 CNS) | growth (SNB-19 CNS) | growth (U251 CNS) | growth (PC-3 prostate) | growth (SK-MEL-5 melanoma) | growth (UACC-62 melanoma) | growth (LOX IMVI melanoma) | growth (SK-MEL-28 melanoma) | growth (SK-MEL-2 melanoma) | growth (EKVX NSCLC) [%] | growth (SN12C renal) | growth (UO-31 renal) | growth (TK-10 renal) | growth (ACHN renal) | growth (A498 renal) | growth (MOLT-4 leukemia) | growth (CCRF-CEM leukemia)
1 | O=C(NCc1ncc[nH]1)c1ccc(-c2nc3ccc4[nH]ncc4c3c3c2CCCC3)cc1 | 48% | 22.3% | 30.1% | 13.9% | 13.2% | 2.66% (active) | 8.91% (active) | 4.94% (active) | 3.29% (active) | -1.75% (active) | -32.6% (active) | 47.9 | 10.5% | 51.6% | -2.79% (active) | 42% | -13.7% (active) | -23.5% (active) | 
2 | O=C(NNc1nc2cc(F)c(F)cc2n2c(CN3CC4CNCC4C3)ccc12)c1cnccn1 (stereo not drawn) | 23% | 26.3% | 60% | 25.9% | 22.4% | 22% | 0.703% (active) | -1.09% (active) | 2.25% (active) | 27.4% | 29.2% | 19.5 | 22.1% | 14.1% | 33.4% | 15% |  | 7% (active) | 9.82% (active)
3 | CCn1c2ccccc2c2cc(-n3nncc3-c3ccccc3)ccc21 | 8.42% (active) | 2.01% (active) | 27.4% | 24.1% | 25.1% | 29.1% | -11.7% (active) | 35.5% | -29.5% (active) | 66.4% | 68.2% | 45.5 | 25.4% | 36.8% | 90.5% | 29.2% | -0.537% (active) | 12.7% | 19.5%
4 | NC(N)=Nc1ccc(Oc2cccc(NC(N)=Nc3ccc(I)cc3F)c2)cn1 | 87.4% | 31.8% | 77.5% | 26.3% | 46.1% | 28.1% | 48.8% | 63% | 12.8% | 71.9% | 86.8% | 63 | 39.4% | 83.8% | 71.3% | 94.9% | 49% | 42.8% | 43.2%
5 | COc1ccccc1NC1=C(Cl)C(=O)c2nc(C)ccc2C1=O | -47% (active) | 75% | 105% | 38.9% | 62.8% | 27.4% | -93.3% (active) | -45.8% (active) | -73% (active) | 14.1% | 78.8% | 28.5 | -49.5% (active) | -65.7% (active) | 148% | -99.9% (active) | 71.8% | -39% (active) | -4.94% (active)
6 | CN(C)CCNC(=O)c1ccc(-c2nc3ccc4[nH]ncc4c3c3c2COCC3)cc1 | 84.7% | 16.7% | -30.1% (active) | 6.94% (active) | 5.37% (active) | 0.378% (active) | 3.57% (active) | -24.7% (active) | -72.4% (active) | -6.13% (active) | -69.7% (active) | 33.1 | 5.07% (active) | 82.9% | 44% | 69.4% | -60.4% (active) | -9.13% (active) | 2.22% (active)
7 | C=CCn1c(SCC(=O)Nc2ccc(C(=O)/C=C/c3cc(OC)c(OC)c(OC)c3)cc2)nnc1-c1c[nH]c2ccccc12 | -20.3% (active) | -57.2% (active) | 91.2% | 21.7% | 8.96% (active) | 40.6% | 25.2% | 36.7% | -65.1% (active) | 41.7% | 101% | 73.7 | 34.1% | 43.5% | 144% | 52.2% | 44% | 2.78% (active) | 5.4% (active)
8 | COc1c(N2CC3CCCNC3C2)c(F)cc2c(=O)c(C(=O)N/N=C/c3ccc4c(c3)OCO4)cn(C3CC3)c12 (stereo not drawn) | 3.7% (active) | -19.2% (active) | 102% | 80.5% | 12.4% | 60.1% | 22.8% | 90.7% | -64.3% (active) | 96.5% | 103% | 66.6 | 82.9% | 64.9% | 124% | 85.3% | 105% | 59.3% | 31.7%
9 | O=C(NCCN1CCCC1)c1ccc(-c2nc3ccc4[nH]ncc4c3c3c2CCCC3)cc1 | 26.1% | 4.8% (active) | 33.7% | 7.71% (active) | 10.7% | 8.15% (active) | 5.04% (active) | 18.4% | -89.6% (active) | 5.05% (active) | 10.1% | 24 | 8.98% (active) | 43.3% | 27.3% | 15.8% | -80% (active) |  | 9% (active)
